RE007 growth inh: less growth of the S. pombe RE007 Vpr strain; S. pombe RE007 Vpr strain, BacTiter-Glo ATP luminescence, 24 h; hit rate 0.21% among 360,000; Potency, µM (top dose mostly 92.2 µM), for inactives: at the top dose activity change, negative = less growth, most hits filed as inhibitors; active means well fitted falling curve with a large enough effect; inconclusive means small, poorly fitted or top-dose-only effect; inactive means no such curve, though single readings can be large or run the other way; further: nearly all actives have a fitted effect of over 50% in size
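Fission yeast strain RE007, carrying one chromosomally integrated HIV-1 vpr copy, was seeded at OD 0.01 in PMG+AL medium with 23 nL pinned compound. After 24 h at 30 °C and 99% humidity, viability was read by BacTiter-Glo luminescence.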
FMDV antiviral: antivirals against foot and mouth disease virus; FMDV antiviral cell-based qHTS; Potency, µM (series often up to 57.9 µM), for the others: top-dose activity change, negative = inhibition, hits mostly inhibitors; hit rate 1.2% among 410,000; calls by dose curve; tested in HEK293T cells; further: read-out not given here; nearly all actives have a fitted effect of over 45% in size
Sm TGR inh: S. mansoni TGR enzyme inhibition; Q962Y6; purified TGR, DTNB reduction, TNB absorbance 405 nm; Potency, µM (series often up to 114 µM), for inactives: top-dose activity change, negative = inhibition, most hits filed as inhibitors; hit rate 3% among 360,000; further: nearly all actives have a fitted effect of over 60% in size
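First, TGR (20 nM dispensed) and NADPH were mixed with compound. Second, a 15 min room-temperature incubation followed. Third, further NADPH and then DTNB were added to start the reaction. Finally, TNB absorbance was monitored kinetically.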
TbPYK inhibitor: T. brucei pyruvate kinase inhibition; Potency, µM (titrated, usually from 76.8 µM), inactives show at the top dose activity, negative = inhibition, hits mostly inhibitors; Q57TT1; AID 624173; TbPYK enzyme, Kinase-Glo Plus ATP luminescence, 45 min; hit rate 0.12% among 410,000; further: nearly all actives have a fitted effect of over 50% in size
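Screened from lowest to highest concentration, compounds were pinned into TbPYK/substrate mixtures, and ADP (130 uM final) was added. Plates sat at room temperature for 45 min prior to Kinase-Glo Plus detection by luminescence.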
Active calls of the source: *; u = inconclusive; x = no result shown; [ ] = another dose, or the depositor's remark. Compounds with a hit are over-represented: about 3.7% of the library has one in this group of screens. Unless noted, the call rests on the fitted dose curve; in most records, active means well fitted curve in the direction sought with a large enough effect; inconclusive means small, poorly fitted or top-dose-only effect, or another doubt; inactive means no such curve, though single readings can be large; an effect the other way counts as inactive or inconclusive. On the % scale 0 is the no-effect control and ±100 the full control effect; potency means the concentration at half of the fitted maximal effect.

SMILES	RE007 growth inh	FMDV antiviral	Sm TGR inh	TbPYK inhibitor
Cc1cccc(NC(=O)CN2C(=O)N/C(=C/c3ccc(C)o3)C2=O)c1	-13%	-5%	50µM*	u
COc1ccc(C(=O)/C=C/c2cn(CC(O)CN(CC(C)C)CC(C)C)c3ccccc23)cc1OC (centres undefined)	x	x	-13%	x
Cc1ccc(S(=O)(=O)Nc2ccc(-c3ccc(N4CCCCCC4)nn3)cc2)cc1C	x	33%	-5%	0%
Cc1ccccc1Nc1nc(N)nc(CSc2nc3ccccc3c(=O)n2CCCO)n1	16%	-6%	3%	u
NC(=O)C1CCN(CCS(=O)(=O)c2ccc(Cl)cc2)CC1	-6%	-26%	45µM*	1%
COc1ccccc1OCc1nnc(SCC(=O)NCc2ccco2)n1Cc1ccco1	3%	-12%	16µM*	-11%
Cc1cccc(NC(=S)NCCc2ccccc2)c1C	-4%	24%	-3%	0%
CCc1nc(Nc2cccc(O)c2)c2oc3ccccc3c2n1	0%	22µM*	-9%	9%
CN(Cc1ccc(C(C)(C)C)cc1)c1cccc2ccccc12	x	x	x	0%
CCOc1ccc(-c2cc(CCCC(=O)NCCc3cc(OC)c(OC)c(OC)c3)no2)cc1	x	u	0%	5%
COCCCn1c(SCC(=O)Nc2ccc(NC(=O)c3ccco3)c(OC)c2)nc2ccccc2c1=O	14%	-30%	40µM*	0%
CCOc1ccccc1NC(=O)CSc1ncc(S(=O)(=O)c2ccc(C)c(C)c2)c(N)n1	x	u	1%	1%
CS(=O)(=O)c1ncc(Cl)c(C(=O)N(Cc2ccc(Cl)cc2)Cc2ccco2)n1	x	u	1.8µM*	-10%
COc1ccc(Cn2c(SCc3ccc(C(=O)NC4CCCCC4)cc3)nc3ccncc32)cc1	x	u	1%	-6%
CC(=O)Nc1ccc(NC(=O)c2nc(S(=O)(=O)Cc3ccccc3)ncc2Cl)cc1	-1%	32µM*	5µM*	-12%
CCOC(=O)C1CCCN(C(=O)c2cnn(-c3nccc(-c4cc(C)sc4C)n3)c2C)C1 (centres undefined)	x	26%	x	x
Cc1ccc(C(=O)Oc2oc(-c3ccco3)nc2C=Nc2ccc(Cl)cc2)cc1	-16%	-11%	2.2µM*	-24%
O=C(NC(=S)NC1CCCCC1)c1ccc(F)cc1	u	22%	28µM*	4%
O=C(CCCc1c[nH]c2ccccc12)N1CCN(S(=O)(=O)c2cccs2)CC1	17%	25µM*	-14%	0%
Cc1ccc(S(=O)(=O)Cc2ccc(C(=O)N3CCc4ccccc4C3)o2)cc1	14%	-13%	40µM*	-4%
Cc1c(C(=O)Nc2ccncc2)sc2nc(-c3ccccc3)cn12	8%	20µM*	-2%	2%
CCOc1ccc(CC(=O)C2=C(N3CCOCC3)CC(C)(C)CC2=O)cc1OCC	10%	-6%	7.9µM*	-5%
CC1=CN2C(=N)/C(=C/c3ccc([N+](=O)[O-])o3)C(=O)N=C2S1	32µM*	25µM*	3.5µM*	-30%
CN1CCc2cc(O)c(O)cc2C(c2ccccc2)C1 (centres undefined)	6%[18.4 µM]	-16%	-34%	-8%
CCCN(CCC)CCNC(=O)CS(=O)Cc1nc(-c2ccc(C)cc2)oc1C (centres undefined)	4%	0%	-3%	6%
SMILES	RE007 growth inh	FMDV antiviral	Sm TGR inh	TbPYK inhibitor
Cc1ccc(S(=O)(=O)c2nc(-c3ccccc3Cl)oc2N2CCCCCC2)cc1	x	26%	u	-11%
CCOC(=O)c1cc2occc2n1CC(=O)Nc1ccc(OC)cc1OC	5%	x	20µM*	10%
CNc1oc(-c2ccccc2)nc1S(=O)(=O)c1ccc(C)cc1	0%	4%	0%	7%
O=C(O)c1cc(N=Nc2c(O)ccc3ccccc23)cc(C(=O)O)c1	-12%	-27%	-33%	13µM*
CCN(c1cccc(C)c1)S(=O)(=O)c1c(C)nc2sc(C)cn2c1=O	x	-19%	2%	1%
CCc1c(C(C)S(=O)(=O)c2ccccc2)[nH]c(=O)n1CC (centres undefined)	-5%	-7%	1µM*	-16%

Bioassay records deposited in PubChem BioAssay by National Center for Advancing Translational Sciences (NCATS).
